According to PubChem BioAssay (Tox21):
Results filed as inconclusive are left out. Entries that show only a call come without a potency. Unmarked numbers belong to inactive results. Calls of active or inactive are those of the source. Calls follow the shape of the full dose curve.

Assay: cAMP Responsive Elements (CRE) small molecule agonists, cell-based qHTS assay (AID 1963590)
Conditions: CRE-bla HEK293T, beta-lactamase FRET ratio, 3 h; series mostly up to 92.4 µM
From the text: U.S. Tox21 Program National Center for Advancing Translational Sciences [NCATS] Division of Preclinical Innovation [DPI] U.S. Environmental Protection Agency [EPA] National Institutes of Environmental Health Sciences [NIEHS] National Toxicology Program [NTP] U.S. Food and Drug Administration [FDA] Tox21 Assay Overview: CREB (cyclic-AMP Responsive Element Binding Protein) is a cellular transcription factor. It binds to certain DNA sequences called cAMP Responsive Elements (CRE) and regulates the transcription of the genes. […] This cell line can be used to find agonists/antagonists of the cyclic AMP signaling pathway. The activation of the report gene under culture conditions can be detected by fluorescence intensity. This cell line has been used to screen the Tox21 10K compound library to identify agonists that induce oxidative stress.
Tox21 Assay Protocol Summary: CRE-bla Hek 293T cells were suspended in assay medium (DMEM containing 10% dialyzed FBS, 0.1 mM NEAA, 1 mM sodium pyruvate and 25 mM HEPES) and dispensed at 2,000 cells/5 uL /well into 1536-well black wall/clear bottom plates using a Multidrop Combi (ThermoFisher Scientific, Waltham, MA) dispenser. After the assay plates were incubated at 37 C/5% CO2 for 18 hrs, 23 nL of compounds dissolved in DMSO, positive controls or DMSO only was transferred to the assay plate by a pintool workstation (Kalypsys, San Diego, CA). After the plates were incubated at 37 C/5% CO2 for 3 hrs, 1 uL of LiveBLAzer B/G FRET substrate (Invitrogen, Carlsbad, CA) was added to each well using Bioraptr Flying Reagent Dispenser (FRD, Aurora Discovery, San Diego, CA). The plates were incubated at room temperature for 2 h.

Structure (SMILES) | Potency | activation
C1COCO1 | inactive | –
CCN1C=CN(C)C1C (stereo not given) | inactive | –
CC(C)OC(=O)CCC(=O)OC(C)C | inactive | –
CCN1CCC[C@H]1CNC(=O)c1c(OC)ccc(Br)c1OC | inactive | –
CC(=O)OCC(=O)NCCCOc1cccc(CN2CCCCC2)c1 | inactive | –
C=CCOC(=O)c1ccc(C(=O)OCC=C)c(C(=O)OCC=C)c1 | inactive | –
FC(F)(Cl)C(F)(Cl)Cl | inactive | –
COC(=O)C1=C(C)NC(C)=C(C(=O)O[C@@H]2CCCN(Cc3ccccc3)C2)[C@@H]1c1cccc([N+](=O)[O-])c1 | inactive | –
CC1(C)CC(=O)CC(C)(C)N1 | inactive | –
Oc1ccccc1-c1nnco1 | inactive | –
CCN1CCN(C(=O)N[C@@H](C(=O)N[C@@H]2C(=O)N3C(C(=O)O)=C(CSc4nnnn4C)CS[C@H]23)c2ccc(O)cc2)C(=O)C1=O | inactive | –
NCCN1CCOCC1 | inactive | –
COC(=O)c1cc(Cl)cc(Cl)c1 | inactive | –
CCn1ccc(NS(=O)(=O)c2ccc(N)cc2)nc1=O | inactive | –
CC(O)C#CC(C)O (stereo not given) | inactive | –
O=C(O)CCCCCCCCCC(=O)O | inactive | –
CNC(=S)NN | inactive | –
Cc1onc(-c2c(Cl)cccc2Cl)c1C(=O)N[C@@H]1C(=O)N2[C@@H]1SC(C)(C)[C@@H]2C(=O)O | inactive | –
CCCCC[Si](OCC)(OCC)OCC | inactive | –
CCCCOCCOCCOCc1cc2c(cc1CCC)OCO2 | inactive | –

Structure (SMILES) | Potency | activation
COC(=O)NCCC[Si](OC)(OC)OC | inactive | –
Cc1ccccc1OCC(=O)O | inactive | –
CCOc1ccc(O)cc1 | inactive | –
CCCCCOC(=O)CCCCC | inactive | –
CCCCCCCCCCC=O | inactive | –
CCc1c2c(nc3ccc(OC(=O)N4CCC(N5CCCCC5)CC4)cc13)-c1cc3c(c(=O)n1C2)COC(=O)[C@]3(O)CC | inactive | –
O=C(Cl)c1ccc(Cl)cc1Cl | inactive | –
O=C(O)c1ccccc1Nc1cc(Cl)ccc1C(=O)O | – | -0.0043% [at 19 µM]
CCNC(=O)/C=C/c1cccc(Br)c1 | inactive | –
Cc1ccccc1Br | inactive | –
CC[N+](C)(CC)CC | inactive | –
CC(C)C[C@H]1C(=O)N2CCC[C@H]2[C@]2(O)O[C@](NC(=O)[C@@H]3C=C4c5cccc6[nH]c(Br)c(c56)C[C@H]4N(C)C3)(C(C)C)C(=O)N12 | inactive | –
C(=C(c1ccccc1)c1ccccc1)c1ccccc1 | inactive | –
CC(=O)Oc1ccc2c(c1)CC[C@@H]1[C@@H]2CC[C@]2(C)[C@@H](O)CC[C@@H]12 | inactive | –
CC1=C(C=O)C(C)(C)CCC1 | inactive | –
CC1=C(C/C=C(\C)CCC[C@H](C)CCC[C@H](C)CCCC(C)C)C(=O)c2ccccc2C1=O | inactive | –
Nc1nc(F)nc2c1ncn2[C@@H]1O[C@H](CO)[C@@H](O)[C@@H]1O | inactive | –
CCN(Cc1cccc(S(=O)(=O)O)c1)c1ccc(C(=C2C=CC(=[N+](CC)Cc3cccc(S(=O)(=O)O)c3)C=C2)c2ccccc2S(=O)(=O)[O-])cc1 | inactive | –
OCCc1ccncc1 | inactive | –
C/C(CC(C)C)=N\O | inactive | –
